G9a inh: inhibitors of human histone lysine methyltransferase G9a; Potency, µM (titrated, usually from 102 µM), without a hit: at the top dose activity, negative = inhibition, actives largely listed as inhibitors; 350,000 tested, 8.8% active; Q96KQ7; AID 504332; G9a H3K9 monomethylation, AlphaScreen, 2 h; note: % is set by controls: 0 for no effect and ±100 for the full control effect; nearly all actives have a fitted effect of over 75% in size
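Signal arises when biotinylated H3K9 peptide, once monomethylated, bridges streptavidin donor and antibody-captured acceptor beads. Enzyme at 20 nM was preincubated 15 min with test compounds; peptide 500 nM and SAM 20 uM then reacted for 2 h.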
BAZ2B block: BAZ2B (human) inhibition | Q9UIF8 | AlphaScreen BAZ2B-H3K14Ac peptide displacement | Potency, µM (series often up to 114 µM), without a hit: at the top dose activity change, negative = inhibition, usual class: inhibitors | 360,000 tested, 4.4% active | AID 504333; note: % is set by controls: 0 for no effect and ±100 for the full control effect; nearly all actives have a fitted effect of over 60% in size
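In this displacement format the biotinylated H3(5-23) peptide acetylated at Lys14 serves as ligand at 50 nM, with BAZ2B at 50 nM in PBS pH 7.4 containing 0.01% Tween-20. Donor and acceptor beads are 10 ug/mL final.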
Sfp inh: Sfp phosphopantetheinyl transferase inhibition; Q9F4F7; Biochemical Sfp PPTase activity, qHTS; Potency, µM, for the others: largest response in the series, negative = inhibition, usual class: inhibitors; 310,000 tested, 3.5% active; AID 1490;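 note: the enzyme is Sfp with the accession as filed and its product quenches rhodamine fluorescence; 0% = enzyme reaction without inhibitor and -100% = no enzyme wells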
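Buffer: 50 mM Hepes-Na pH 7.6, 10 mM MgCl2, 0.01% Nonidet P-40, 0.01% BSA. Enzyme 15 nM, pre-exposed to compound 15 min; substrates then added and fluorescence change tracked over 30 min.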
JMJD2A Tudor inh: JMJD2A Tudor domain (human) inhibition; O75164; AlphaScreen JMJD2A-Tudor / H3K4me3 peptide binding; Potency, µM (doses to about 114 µM), for the others: at the highest dose activity change, negative = inhibition, hits mostly inhibitors; 390,000 tested, 4.4% active; AID 504339; note: % is set by controls: 0 for no effect and ±100 for the full control effect; nearly all actives have a fitted effect of over 50% in size
PLK1 PBD block: inhibitors of human PLK1 polo-box domain binding. Plk1 PBD binding of FITC phosphopeptide, fluorescence polarization. 360,000 tested, 2.8% active. Potency, µM, for inactives: max response, negative = inhibition, most hits filed as inhibitors; note: series mostly up to about 57 µM; % is set by controls: 0 for no effect and ±100 for the full control effect; nearly all actives have a fitted effect of over 65% in size
Target sequence (P53350 whole entry, looked up, the tested form may be a part): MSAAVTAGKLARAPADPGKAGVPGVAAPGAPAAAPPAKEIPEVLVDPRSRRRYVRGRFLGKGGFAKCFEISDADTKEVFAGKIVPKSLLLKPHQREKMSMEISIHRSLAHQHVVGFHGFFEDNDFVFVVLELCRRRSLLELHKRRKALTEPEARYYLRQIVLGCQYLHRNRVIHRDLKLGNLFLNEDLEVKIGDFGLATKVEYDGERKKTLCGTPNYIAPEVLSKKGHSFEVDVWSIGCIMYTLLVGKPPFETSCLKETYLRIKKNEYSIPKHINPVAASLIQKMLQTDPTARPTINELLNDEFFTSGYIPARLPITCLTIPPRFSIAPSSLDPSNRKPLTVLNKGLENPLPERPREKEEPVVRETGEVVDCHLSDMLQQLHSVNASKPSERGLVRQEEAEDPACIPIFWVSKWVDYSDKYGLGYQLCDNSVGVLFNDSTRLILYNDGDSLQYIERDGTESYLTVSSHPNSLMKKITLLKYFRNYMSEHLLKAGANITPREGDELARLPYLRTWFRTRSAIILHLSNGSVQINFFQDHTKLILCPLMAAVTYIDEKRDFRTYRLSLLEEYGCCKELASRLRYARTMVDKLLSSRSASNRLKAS
HP1b chromo inh: blocks HP1-beta chromodomain binding to methylated histone tails. AlphaScreen HP1-beta / biotin-H3K9me3 peptide binding. P83916. Potency, µM (series often up to 114 µM), for the others: top-dose activity change, negative = inhibition, hits mostly inhibitors. 390,000 tested, 0.56% active; note: nearly all actives have a fitted effect of over 70% in size
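Compound inhibition of the preformed complex between 50 nM HP1-beta and 50 nM biotinylated H3K9me3 peptide was read by AlphaScreen. Buffer was PBS pH 7.4 with 0.01% Tween-20. Incubations ran 30 min at room temperature, with 10 ug/mL donor/acceptor beads.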
* = called active by the depositor; ? = inconclusive; nt = no result given; [ ] = dose if it differs, or a comment. The list is not random: actives were taken first. Their share in the collection is about 12%. Calls come from the whole dose curve; as a rule, active = well fitted curve in the direction sought with a large enough effect; inconclusive = small, poorly fitted or top-dose-only effect, or another doubt; inactive = no such curve, though single readings can be large; an effect the other way counts as inactive or inconclusive. Potency is the fitted concentration of half-maximal effect.

SMILES	G9a inh	BAZ2B block	Sfp inh	JMJD2A Tudor inh	PLK1 PBD block	HP1b chromo inh
O=C(Cc1c[nH]c2ccccc12)NCc1ccco1	?	50µM*	8%	-18%	-11%	8%
COc1ccc(S(=O)(=O)Nc2ccc3c(c2)OCO3)cc1OC	50µM*	-5%	-8%	-23%	-2%	7%
COc1ccccc1/C=C/C=N/NC(=O)CCn1nnc2ccccc21	-20%	1%	6%	-22%	?	0%
O=c1[nH]c(CN2CCN(c3ccccc3O)CC2)nc2ccccc12	?	-8%	-7%	8.9µM*	1%	9%
Cc1ccc(-c2cn(-c3ccccc3)c(SCC(N)=O)n2)cc1C	?	50µM*	-18%	?	-4%	-22%
CCN(CC)/C(Sc1ccccc1)=C(/C(Cl)=C(Cl)Cl)[N+](=O)[O-]	?	-32%	6%	-21%	?	17%
Cc1ccccc1C1N(c2nccs2)C(=O)C2CCCN21 (stereo not given)	?	-33%	50µM*	2%	-12%	40%
COc1ccc(CCN(C)C/C=C/c2ccccc2)cc1OC	50µM*	?	-13%	28µM*	-1%	?
CCCCc1nc2ccccc2c(N)c1CCC (tested in a mixture with another compound)	5%[59 µM]	-6%	9%	3%	-4%	27%
Cc1ccc(-c2cc(C(=O)NCCN3CCOCC3)c3ccccc3n2)o1	28µM*	-14%	-20%	-7%	-13%	40%
Cc1ccc(NC(=O)CN(C)C(C)C(=O)Nc2ccc(S(=O)(=O)N3CCCC3)cc2)cc1 (stereo not given)	3%[2.33 µM]	3%	nt	-14%	3%	26%
CC1CCCC(C)N1C(=O)COC(=O)/C=C/c1ccc(Br)o1 (stereo not given)	nt	nt	nt	20µM*	?	?
Cc1cc(C)c(C#N)c(SCC(=O)N2CCCCC2)n1	14µM*	0%	32µM*	?	?	7%
Cc1ccc(S(=O)(=O)N2CCN(C(=O)C3CCN(C(=O)c4ccc(F)cc4)CC3)CC2)c(C)c1	?	11%	nt	18µM*	-16%	10%
CC(C)C[C@H]1CN(CCCC[C@@H]2CNC(=O)C(=O)N2CCc2ccccc2)C(=O)C(=O)N1CCc1ccccc1	nt	nt	nt	nt	1%	nt
NC(=O)[C@@H]1CCOc2c(I)cc([N+](=O)[O-])cc2C(=O)N[C@@H](CO)C(=O)NCC(=O)N1	45µM*	-8%	9%	-17%	-18%	40%
CC1CC(C)CN(C(=O)c2ccc(-c3ccc([N+](=O)[O-])cc3)o2)C1 (stereo not given)	11µM*	35µM*	nt	45µM*	-23%	?
COc1ccc(N2C(=O)/C(=C3/C=CC=CN3C)SC2=S)cc1	45µM*	-37%	50µM*	-30%	-22%	-24%
O=C(CCn1c(=O)oc2ccccc21)NCCN1CCc2ccccc2C1	?	7%	-8%	50µM*	-3%	18%
CCOc1ccc(-c2nn[nH]n2)cc1OCC	?	8%	-6%	-3%	3%	21%
CCN1CCN(C(=O)C2CCC(=O)N(CCCN3CCCC3=O)C2)CC1 (stereo not given)	-8%	-2%	16%	-2%	-1%	29%
CCC(C)(C)n1nnnc1CN(Cc1cc2cc(OC)ccc2[nH]c1=O)C1CCCC1	-5%	-2%	12%	-33%	-1%	7%
CCOC(=O)c1sc(N2C(=O)c3oc4ccc(F)cc4c(=O)c3C2c2ccc(O)cc2)nc1C (stereo not given)	6%[59 µM]	-2%	nt	8%	nt	48%
CCOC(=O)c1c(NC(=O)C(C)Sc2cn(CCNC(=O)c3ccc(OC)cc3)c3ccccc23)sc2c1CCC2 (stereo not given)	?	?	nt	-30%	nt	-1%
CCCCn1c(N)c(N(CCOC)C(=O)c2ccc(N3CCCC3)c([N+](=O)[O-])c2)c(=O)[nH]c1=O	?	-38%	nt	-11%	-8%	9%
SMILES	G9a inh	BAZ2B block	Sfp inh	JMJD2A Tudor inh	PLK1 PBD block	HP1b chromo inh
CCCCNc1c(CCc2ccccc2)nc2nc(C)cc(C)n12	nt	nt	nt	nt	-10%	nt
CN(C)c1nc(NCc2ccccc2)nc(N/N=C/c2ccc3c(c2)OCO3)n1	50µM*	?	-9%	-34%	-1%	3%
CC(=O)Nc1ccc(SC[C@H](C)CN2CC[C@H](O)CCC2=O)cc1	20%[2.33 µM]	-4%	nt	-3%	19µM*	60%
CC(C)(C)OC(=O)N1CCC(NC(=O)c2nc[nH]c2C(=O)N2CCN(C(=O)OC(C)(C)C)CC2)CC1	-5%[2.33 µM]	0%	nt	-29%	1%	16%
O=C(Nc1cccc(S(=O)(=O)NC2=NCCCCC2)c1)c1cc(-c2ccco2)nc2ccccc12	?	?	5µM*	-20%	-19%	?
CCOc1cc(/C=N\NC(=O)C2C(=O)NCC2c2ccccc2)ccc1OC (stereo not given)	11%[59 µM]	3%	-3%	-13%	-18%	-1%
CCN1C(=O)[C@@H]2C(C(=O)c3cnccn3)=NN[C@@H]2C1=O	nt	-14%	-15%	45µM*	-23%	-2%
Cc1ccc(OCCCCn2cnc3ccccc32)cc1	?	1%	40µM*	-6%	-3%	31%
N#Cc1c(N)oc(-c2ccc3c(c2)OCO3)c1-c1ccc2c(c1)OCO2	50µM*	?	4%	-32%	-16%	2%
O=C1C2=C(C(=O)c3ccccc31)C1O[C@](c3ccsc3)(Cc3ccccc31)O2	-38%[2.33 µM]	10µM*	-3%	nt	nt	nt
CCOC(=O)n1n[n+]([O-])c2ccccc21	-6%[59 µM]	6%	4%	-4%	-7%	28%
O=C(O)c1ccc(C=NN2CCCCCC2)cc1	nt	nt	nt	-17%	0%	20%
O=C(/C=C\c1ccco1)c1ccc(NC(=O)c2ccco2)cc1	22µM*	45µM*	10µM*	50µM*	-26%	?
COC(=O)c1ccc(C(=O)OCCCc2nc3ccc(N)cc3[nH]2)cc1	-7%[59 µM]	-11%	16%	-28%	-2%	7%
COc1cnc(-c2ccccn2)nc1Oc1ccccc1Cl	8%[59 µM]	50µM*	8%	12%	3%	34%
COc1ccccc1CCNC(=O)C1CC(=O)N(c2ccccc2F)C1 (stereo not given)	nt	nt	nt	nt	-5%	nt
C=C(C)[C@@H]1C2=CC(C(=O)OC)=C(C[C@@H](C(=C)C)[C@H]3O[C@H]3C3=C[C@H]1OC3=O)O2	nt	nt	nt	-5%	nt	56%
Cc1cc(C)n(C(=O)/C=C/c2cccs2)n1	-7%[12.7 µM]	56µM*	-4%	27%	-6%	80%
COc1cc(/C=C(\C#N)C(=O)c2c(C)[nH]c3ccccc23)cc(OC)c1OC	45µM*	-13%	-16%	28µM*	?	?
N=C1/C(=C/c2ccc(-c3cccc(C(=O)O)c3)o2)C(=O)N=C2SC=C(c3ccccc3)N12	40µM*	13µM*	-53%	22µM*	15µM*	?
Brc1ccc(-c2nc3ccccc3s2)s1	47%[59 µM]	20%	-3%	41%	-11%	161%
Cc1nnc2sc(SCC(=O)Nc3ccc(Cl)cc3)nn2c1=O	5%	40µM*	19%	?	7%	61%

Assay outcomes as filed in PubChem BioAssay.
